Shiga toxin inh: inhibitors of Shiga toxin in Vero cells; inhibition, % at 38.7 µM; Vero cells, Shiga toxin protein synthesis inhibition reporter; hit rate 9.2% among 290,000; in the data active means inhibition mostly above about 28%, no sharp cut-off; inactive means mostly below about 43%
Cycloheximide cs: counter-screen hit for Shiga toxin inhibitors, cycloheximide; cell reporter, cycloheximide protein synthesis inhibition counterscreen; max response, %; hit rate 12% among 300,000; AID 2314; in the data active means max response mostly above about 13%, no sharp cut-off; inactive means mostly below about 14%; further: read at 38.3 µM for the half of the compounds with a filed dose
Marburg entry inh: inhibitors of Marburg virus binding or cell entry | Marburg virus pseudotyped entry inhibition, cell reporter | Potency, µM (highest dose often 37.8 µM), usual class: inhibitors | hit rate 1.8% among 300,000; calls by dose curve; tested in HEK293 cells
AMA1 RON2 block: disrupts binding of P. falciparum AMA1 to RON2 | AlphaScreen AMA1-biotinylated RON2 peptide binding | Potency, µM (series often up to 58.2 µM), usual class: inhibitors | hit rate 0.2% among 360,000 | AID 720542; active means well fitted inhibition curve with a large enough effect; inconclusive means small, poorly fitted or top-dose-only effect; inactive means no such curve, though single readings can be large or run the other way; further: nearly all actives have a fitted effect of over 45% in size
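AMA1 (3D7) with his tag at 25 nM final met compounds first, then biotinylated RON2 peptide at 25 nM; detection used donor plus acceptor beads, 10 µg/mL apiece, read by AlphaScreen after 30 min at room temperature.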
LASV entry inh: Lassa virus entry inhibition; Lassa virus pseudotype entry inhibition, cell reporter; Potency, µM (highest dose often 37.9 µM), usual class: inhibitors; AID 540256; hit rate 1.2% among 300,000; calls by dose curve; tested in HEK293 cells; further: nearly all actives have a fitted effect of over 50% in size
A number is an active result; i = inactive; ? = inconclusive; nt = not tested or not shown; + = active, no number; [ ] = dose if it differs, or a comment. This excerpt belongs to a sample that is enriched for hits.

SMILES	Shiga toxin inh	Cycloheximide cs	Marburg entry inh	AMA1 RON2 block	LASV entry inh
CCOc1cc(CNc2cccc3ccccc23)cc(Br)c1OCC(=O)NC(C)(C)C	i	i	?	i	?
COc1cccc(C(O)c2nc(-c3cccc(CO)c3)cs2)c1 (stereo not drawn)	nt	nt	nt	i	nt
CCC(NC(=O)C1C2C=CC(C2)C1C(=O)O)c1ccc(C)cc1 (stereo not drawn)	i	i	i	i	?
Cc1ccc(-c2cc(C(=O)N/N=C/c3c[nH]c4ccccc34)[nH]n2)cc1	51	47	?	i	?
CC(C)(C)c1ccc(CC(=O)N2CCC2(C)C(=O)N2CCCCC2)cc1 (stereo not drawn)	nt	nt	nt	i	nt
CCc1c(C)sc(NC(=O)c2ccoc2C)c1C(N)=O	i	22	i	i	i
Cc1cccc(-c2n[nH]nc2C2=CC(=O)CC(C)(C)C2)c1	nt	nt	nt	i	nt
NC1=NC(=Nc2ccccc2)c2ccccc21	i	i	?	i	13µM
Cc1cccn2c(=O)c3cc(C(=O)NCc4ccccc4)c(=N)n(CCOCCO)c3nc12	nt	nt	i	nt	i
O=C(CSc1nc2ccccc2c(=O)n1-c1ccccc1)NCc1ccco1	i	41.7	i	i	i
CN(C)CCCN(Cc1cc2cc3c(cc2[nH]c1=O)OCO3)C(=S)Nc1ccccc1	30.5	i	?	i	?
CCOC(=O)c1cc(S(=O)(=O)NCc2ccc(OC)cc2)[nH]n1	nt	nt	nt	nt	i
C[C@@H]1CC[C@H]2[C@@H](C)C(=O)O[C@@H]3OC4(C)CC[C@@H]1[C@]32OO4	i	i	nt	nt	nt
Cc1nc2cccnc2n1-c1cccc(C(=O)NCCc2ccc(S(N)(=O)=O)cc2)c1	nt	nt	nt	nt	i
CCOC(=O)N1CCN(C(=O)CSCC(=O)Nc2nc(-c3ccc4c(c3)OCO4)cs2)CC1	i	i	?	i	i
CSc1cccc(CN2CCN(Cc3ccc(F)c(F)c3)C(CCO)C2)c1 (stereo not drawn)	i	i	?	i	i
O=C(N/N=C/c1c[nH]c2ccccc12)C1CC1c1ccccc1 (stereo not drawn)	i	i	?	i	2.82µM
CN(C)CCCSc1nc2ccccc2s1	68.1	22.6	nt	i	nt
O=C(NC1CCCCNC1=O)c1ccc(Cl)cc1 (stereo not drawn)	i	i	i	i	i
CCOC(=O)c1sc(=NC(=O)CCSc2ccccc2)n(C)c1C	i	17	i	i	i
Cc1cc(NC(=O)c2nn(C)c(C)c2[N+](=O)[O-])no1	i	i	i	i	i
Cc1nnc(SCC(=O)NC2CCCC2)n1C(C)C	i	20	i	i	i
CC(Cc1ccccc1)NC(=O)CC(c1ccccc1)c1ccccc1O (stereo not drawn)	i	i	?	i	5.6µM
CC(=O)c1cccc(NC(=O)CC2CCCC2)c1	i	i	i	i	i
CN(C)c1cccc(C(=O)NCC2CCCO2)c1 (stereo not drawn)	42	i	i	i	i
SMILES	Shiga toxin inh	Cycloheximide cs	Marburg entry inh	AMA1 RON2 block	LASV entry inh
Cc1ccnc(NC(=O)CNC(=O)c2cccs2)c1	nt	nt	i	i	i
O=C(/C=C/c1ccccc1)N1CCCN(C(=O)/C=C/c2ccccc2)CC1	i	i	i	i	i
COc1ccc2nc(NC(=O)c3cc(=O)c4cc(C)c(C)cc4o3)sc2c1	nt	nt	i	nt	i
COC(=O)COc1cccc(NC(=O)c2ccc(Cl)cc2)c1	i	i	?	i	i
COc1ccc(S(=O)(=O)Nc2ccccc2C(=O)NCc2cccnc2)cc1	i	i	?	i	?
Cc1ccccc1N(C(=O)CCC(=O)Nc1ccccn1)C(C(=O)NC(C)C)c1ccc(O)cc1 (stereo not drawn)	i	i	7.08µM	i	i
O=C(N[C@H](CO)Cc1ccccc1)[C@H]1O[C@@H](n2ccc(=O)[nH]c2=O)[C@H](O)[C@@H]1O	nt	nt	nt	i	nt
O=C1OCCC1N(C(=O)C1CC1)c1cccc(Cl)c1 (stereo not drawn)	i	i	nt	nt	nt
Cc1cc(C(=O)NNC(=S)Nc2ccccc2)nn1C	61.2	i	i	i	?
O=C(NCc1ccccn1)Nc1cccc(F)c1	39.1	26.2	nt	i	nt
COc1cc(C(=O)Nc2ccc(S(=O)(=O)N3CCc4ccccc43)cc2)cc(OC)c1OC	i	i	12µM	i	i
COC(=O)c1ccc(COc2ccccc2/C=N/NC(=O)c2cccnc2)cc1	i	27.5	?	i	i
O=C(c1cc(COc2ccc(F)cc2Cl)on1)N1CCCCCCC1	40	32	nt	i	nt
CCC(C)c1ccc(NC(=O)N2CCOCC2)cc1 (stereo not drawn)	68	41	i	i	i
CC1(C(=O)NS(=O)(=O)Cc2cccc(Cl)c2)CCN1C(=O)C1(c2ccc(Cl)cc2)CCC1 (stereo not drawn)	nt	nt	nt	i	nt
CC(C)c1ccc2c(c1)C(c1ccc(N3CCOCC3)cc1)=NNC(c1cccs1)=N2	i	45	i	i	i
O=C1CC(N2CCOCC2)=NN1c1ccc([N+](=O)[O-])cc1	i	18	i	i	?
CCCNC(=O)c1oc2ccc3c(c2c1C)C=CC(C)(C)O3	76	49	?	i	i
Cc1cc(NC(=O)CCSc2ccccc2)no1	36.0	23.7	?	i	i
COc1ccc2[nH]c(=O)c(CN(CC3CCCO3)C(=S)Nc3ccccc3)cc2c1 (stereo not drawn)	i	i	nt	i	nt
COc1ccc(-n2ncc3c(NC(C)C)ncnc32)cc1	i	44	?	i	?
COC(=O)C(C)(C)ONC(=O)Nc1ccc([N+](=O)[O-])cc1	i	i	i	i	i
C/C(=N\NC(=O)c1nn(C)c(C)c1Br)c1ccc(NC(=O)C2CCCC2)cc1	107.2	40.6	nt	i	nt
COc1ccc(NC(=O)CCN2C(=O)c3ccncc3C2=O)cc1OC	i	i	nt	i	nt
O=c1cc2oc3cc(O)c(O)cc3c(-c3ccccc3O)c-2cc1O	i	i	nt	1.1µM	nt
SMILES	Shiga toxin inh	Cycloheximide cs	Marburg entry inh	AMA1 RON2 block	LASV entry inh
Cc1ccc(/C=N/NC(=O)c2ccncc2)cc1	i	22.4	i	i	i
O=C(Nc1nccs1)c1ccc(COc2ccccc2Cl)o1	81	60	i	i	?
O=C(/C=C/c1ccco1)NC1CCCC1	i	i	i	i	i
Cc1cccc(NC(=O)CSc2cccc3cccnc23)c1	i	13.7	nt	i	nt
O=c1cc(-c2ccc(O)cc2)oc2cc(O)cc(O)c12	nt	nt	?	i	?
Cc1ccc(NC(=O)Cn2cccc2)c(Br)c1	45	i	?	i	i
N#CCc1nc(CSc2nc3ccccc3s2)cs1	87.2	58.3	i	i	i
O=C(NCCSc1ccccn1)c1ccc(Cl)cc1	63	i	i	i	?
Cc1cc(/C=C(\C#N)C(=O)NC2CCCCCC2)c(C)[nH]1	i	35	?	i[2.32 µM]	i
CCCc1cc(C(=O)NNC(=S)NC2CCCCC2)cs1	i	22	i	i	i
O=C(Nc1ccccc1)OCCCCCOC(=O)Nc1ccccc1	nt	i	nt	i	nt
COc1ccc2c(c1)nc(SCC(=O)c1cccs1)n2C	i	40.9	i	i	i
CCn1cc(Br)c(C(=O)NN)n1	i	58.5	?	i	i
Oc1cccc(Nc2nc(O)c(/C=C3\C=Nc4ccccc43)s2)c1	93.5	51.6	nt	i	nt
COc1ccc(NC(=O)N(C)C[C@@H]2OCc3cn(nn3)CCCC(=O)N([C@H](C)CO)C[C@H]2C)cc1	nt	nt	nt	i	nt
COc1ccc(OC)c([C@H]2/C(=C(\O)c3ccccc3)C(=O)C(=O)N2Cc2ccco2)c1	nt	nt	i	nt	nt
C#CCSc1nnc(-c2ccc(O)cc2)o1	62.1	52.9	?	i	?
Cc1nnc(SCC(=O)NC2CCCCCC2)n1C	i	i	nt	i	nt
Clc1ccccc1C1=CC(c2ccco2)n2nnnc2N1 (stereo not drawn)	i	i	i	i	i
Cc1cc(C(=O)Nc2ccc(S(=O)(=O)N3CCCC3)cc2)cs1	i	i	i	i	i
COc1ccc(-c2c3c(cc4ncn(Cc5ccccc5)c24)COC3=O)cc1	nt	nt	nt	i	nt
CS(=O)(=O)c1ccc2nc(NC(=O)c3ccc(S(=O)(=O)NCC4CCCO4)cc3)sc2c1 (stereo not drawn)	i	i	nt	i	nt
Cc1ccc(CNc2ccc(N3CCOCC3)c(Cl)c2)cc1	29.6	22.2	i	?	i

Assay outcomes: PubChem, National Center for Advancing Translational Sciences (NCATS)
